According to the supplement of paper PMC9262897, “Low-cost anti-mycobacterial drug discovery using engineered E. coli” (Nature Communications, 2022):
Where a name gives a salt, the structure may show the parent alone. ± gives the standard deviation of the averaged measurements.

Assays:
Test in all cases: growth (OD600 after 10 h); higher = more growth (less inhibition)
[1] = tested on: E. coli TESEC Alr+ wild-type control; details: compound 0.1 mM; raw OD600 reference: median of DMSO wells 0.241, cell-free background 0.041
Description: (§1)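 TESEC Mtb Alr E. coli, or the Alr+ wild-type control, in 384-well plates with Prestwick library compounds at 0.1 mM and 1% DMSO, across arabinose induction levels of 1E3 to 1E7 nM. Growth is read as OD600 after 10 h at 37 °C in triplicate biological replicates.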

E. coli TESEC Mtb Alr [2] = details: compound 0.1 mM
Description: as §1

E. coli TESEC Mtb Asd = details: compound 0.1 mM
Description: (§2)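 TESEC E. coli strains in which the native enzyme is deleted and replaced by arabinose-inducible Mtb Asd, DapB, CysH or TrpD, each grown in its selective medium. Strains were screened against the Prestwick library at 0.1 mM and 1% DMSO in 384-well format at low and high arabinose induction. Growth is read as OD600 after 10 h in triplicate.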

E. coli TESEC Mtb DapB = details: compound 0.1 mM
Description: as §2

[3] = tested on: E. coli TESEC Alr+ wild-type control; details: compound 0.1 mM; raw OD600 reference: median of DMSO wells 0.49, cell-free background 0.052
Description: (§3)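 TESEC Mtb Alr E. coli (ΔaraC ΔtolC ΔentC Δalr ΔdadX, arabinose-inducible Mtb Alr) or the Alr+ wild-type control strain, grown in defined M9-fructose medium without D-alanine in 96-well plates with Prestwick library compounds at 0.1 mM and 1% DMSO. Low Alr induction is 0.1 µM arabinose and high induction is 10 mM arabinose.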

E. coli TESEC Mtb Alr [4] = details: compound 0.1 mM; remark: listed apart in the source
Description: as §3

[5] = arabinose 1000 nM, raw OD600 reference: median of DMSO wells 0.294, cell-free background 0.041
[6] = arabinose 10000 nM, raw OD600 reference: median of DMSO wells 0.264, cell-free background 0.041
[7] = arabinose 100000 nM, raw OD600 reference: median of DMSO wells 0.201, cell-free background 0.041
[8] = arabinose 1000000 nM, raw OD600 reference: median of DMSO wells 0.193, cell-free background 0.041
[9] = arabinose 10000000 nM, raw OD600 reference: median of DMSO wells 0.146, cell-free background 0.041
[10] = arabinose induction (level): High, raw OD600 reference: median of DMSO wells 0.331, cell-free background 0.041
[11] = arabinose induction (level): Low, raw OD600 reference: median of DMSO wells 0.417, cell-free background 0.041
[12] = arabinose induction (level): High, raw OD600 reference: median of DMSO wells […], cell-free background 0.041
[13] = arabinose induction (level): Low, raw OD600 reference: median of DMSO wells 0.227, cell-free background 0.041
[14] = arabinose 100 nM, raw OD600 reference: median of DMSO wells 0.413, cell-free background 0.052
[15] = arabinose 10000000 nM, raw OD600 reference: median of DMSO wells […], cell-free background 0.052

SMILES	growth [1]	growth (E. coli TESEC Mtb Alr [2]; [5])	growth (E. coli TESEC Mtb Alr [2]; [6])	growth (E. coli TESEC Mtb Alr [2]; [7])	growth (E. coli TESEC Mtb Alr [2]; [8])	growth (E. coli TESEC Mtb Alr [2]; [9])	growth (E. coli TESEC Mtb Asd; [10])	growth (E. coli TESEC Mtb Asd; [11])	growth (E. coli TESEC Mtb DapB; [12])	growth (E. coli TESEC Mtb DapB; [13])	growth [3]	growth (E. coli TESEC Mtb Alr [4]; [14])	growth (E. coli TESEC Mtb Alr [4]; [15])
CC(C)NCC(O)c1cc(O)cc(O)c1 (stereo unspecified) [Metaproterenol sulfate, orciprenaline sulfate]	0.247 ± 0.0097	0.291 ± 0.0065	0.268 ± 0.01	0.2 ± 0.03	0.185 ± 0.011	0.144 ± 0.0048	0.283 ± 0.046	0.346 ± 0.019	0.177 ± 0.013	0.183 ± 0.015	0.635 ± 0.09	0.411 ± 0.011	0.352 ± 0.029
CC1(C)[C@@H](OC(=O)CCC(=O)O)CC[C@]2(C)[C@H]3C(=O)C=C4[C@@H]5C[C@@](C)(C(=O)O)CC[C@]5(C)CC[C@@]4(C)[C@]3(C)CC[C@@H]12 [Carbenoxolone disodium salt]	0.248 ± 0.007	0.275 ± 0.004	0.2609 ± 0.0019	0.319 ± 0.0044	0.213 ± 0.0028	0.201 ± 0.0016	0.325 ± 0.15	0.251 ± 0.006	0.196 ± 0.018	0.225 ± 0.012	0.426 ± 0.03	0.405 ± 0.019	0.37 ± 0.0045
C[C@H](CCC(=O)O)[C@H]1CC[C@H]2[C@@H]3[C@@H](O)C[C@@H]4C[C@H](O)CC[C@]4(C)[C@H]3CC[C@]12C [Urosiol]	0.2 ± 0.0037	0.279 ± 0.0063	0.188 ± 0.0089	0.188 ± 0.0055	0.1123 ± 0.00023	0.14 ± 0.0032	0.3936 ± 0.0024	0.363 ± 0.018	0.168 ± 0.012	0.206 ± 0.03	0.406 ± 0.011	0.399 ± 0.0058	0.182 ± 0.019
O=C(CCCN1CCC(O)(c2ccc(Cl)cc2)CC1)c1ccc(F)cc1 [Haloperidol]	0.216 ± 0.0039	0.265 ± 0.012	0.273 ± 0.0054	0.192 ± 0.015	0.172 ± 0.0034	0.14 ± 0.0019	0.395 ± 0.047	0.452 ± 0.028	0.187 ± 0.0073	0.248 ± 0.034	0.354 ± 0.006	0.4348 ± 0.0041	0.239 ± 0.012
CN[C@@H]1[C@H](O[C@H]2[C@H](O[C@H]3[C@H](O)[C@@H](O)[C@H](NC(=N)N)[C@@H](O)[C@@H]3NC(=N)N)O[C@@H](C)[C@]2(O)CO)O[C@@H](CO)[C@H](O)[C@H]1O [Dihydrostreptomycin sulfate]	0.041 ± 0.0011	0.0419 ± 0.0011	0.03877 ± 0.00012	0.0454 ± 0.0053	0.0395 ± 0.0004	0.0485 ± 0.0005	0.0488 ± 0.00072	0.0499 ± 0.0017	0.0489 ± 0.00049	0.0483 ± 0.00061	0.0605 ± 0.0073	0.0553 ± 0.0036	0.0534 ± 0.00091
CC(=O)O[C@]1(C(C)=O)CC[C@H]2[C@@H]3C=C(C)C4=CC(=O)CC[C@]4(C)[C@H]3CC[C@@]21C [Megestrol acetate]	0.206 ± 0.022	0.285 ± 0.024	0.266 ± 0.013	0.16 ± 0.003	0.164 ± 0.0052	0.163 ± 0.016	0.441 ± 0.041	0.46 ± 0.026	0.2058 ± 0.0013	0.248 ± 0.034	0.212 ± 0.22	0.291 ± 0.12	0.302 ± 0.041
Cn1c(=O)c2nc[nH]c2n(C)c1=O [Theophylline monohydrate]	0.263 ± 0.0048	0.328 ± 0.018	0.283 ± 0.013	0.21 ± 0.027	0.189 ± 0.0034	0.158 ± 0.0078	0.4904 ± 0.0049	0.455 ± 0.0057	0.197 ± 0.014	0.241 ± 0.044	0.461 ± 0.014	0.406 ± 0.016	0.338 ± 0.01
NC[C@@H]1O[C@@H](O[C@H]2[C@H](O)[C@@H](O[C@H]3O[C@H](CO)[C@@H](O)[C@H](N)[C@H]3O)[C@H](N)C[C@@H]2N)[C@@H](O)[C@H](O)[C@H]1O [Kanamycin A sulfate]	0.247 ± 0.0031	0.302 ± 0.013	0.263 ± 0.0086	0.228 ± 0.016	0.1781 ± 0.0015	0.164 ± 0.0095	0.245 ± 0.044	0.404 ± 0.073	0.202 ± 0.0057	0.28 ± 0.056	–	0.403 ± 0.008	0.353 ± 0.014
COc1cc(C(=O)OCCCN2CCCN(CCCOC(=O)c3cc(OC)c(OC)c(OC)c3)CC2)cc(OC)c1OC [Dilazep dihydrochloride]	0.174 ± 0.0063	0.264 ± 0.034	0.291 ± 0.0076	0.18 ± 0.0077	0.118 ± 0.0022	0.154 ± 0.0029	0.232 ± 0.023	0.35 ± 0.051	0.171 ± 0.013	0.211 ± 0.034	0.416 ± 0.034	0.417 ± 0.012	0.316 ± 0.029
COc1ccc(C(=O)c2ccccc2O)c(O)c1 [Dioxybenzone]	0.125 ± 0.0069	0.116 ± 0.0049	0.124 ± 0.0053	0.107 ± 0.005	0.085 ± 0.0034	0.107 ± 0.0014	0.261 ± 0.022	0.197 ± 0.0098	0.183 ± 0.014	0.23 ± 0.016	0.355 ± 0.014	0.352 ± 0.05	0.152 ± 0.014
CC1Cc2ccccc2N1NC(=O)c1ccc(Cl)c(S(N)(=O)=O)c1 (stereo unspecified) [Indapamide]	0.225 ± 0.0038	0.278 ± 0.01	0.27 ± 0.011	0.191 ± 0.015	0.159 ± 0.0057	0.15 ± 0.009	0.224 ± 0.01	0.442 ± 0.03	0.208 ± 0.016	0.216 ± 0.021	0.497 ± 0.015	0.425 ± 0.014	0.336 ± 0.018
CC(C)(C)NC[C@H](O)COc1nsnc1N1CCOCC1 [Timolol maleate salt]	0.2306 ± 0.00072	0.306 ± 0.0088	0.252 ± 0.0061	0.198 ± 0.0053	0.172 ± 0.0044	0.151 ± 0.006	0.451 ± 0.021	0.432 ± 0.019	0.206 ± 0.016	0.258 ± 0.018	0.51 ± 0.069	0.401 ± 0.015	0.32 ± 0.021
O=C1c2cccc3c2[C@H](CCC3)CN1[C@@H]1CN2CCC1CC2 [Palonosetron hydrochloride]	0.212 ± 0.017	0.281 ± 0.0041	0.263 ± 0.013	0.177 ± 0.01	0.165 ± 0.0085	0.151 ± 0.0037	0.267 ± 0.049	0.279 ± 0.045	0.198 ± 0.0067	0.235 ± 0.02	–	0.417 ± 0.011	0.307 ± 0.022
CCCCNC(=O)NS(=O)(=O)c1ccc(C)cc1 [Tolbutamide]	0.253 ± 0.0049	0.295 ± 0.005	0.243 ± 0.0065	0.191 ± 0.018	0.16 ± 0.006	0.136 ± 0.0022	0.222 ± 0.016	0.405 ± 0.074	0.187 ± 0.021	0.186 ± 0.012	0.521 ± 0.12	0.409 ± 0.006	0.352 ± 0.021
Clc1cc(Cl)c(OCC#CI)cc1Cl [Haloprogin]	0.128 ± 0.027	0.249 ± 0.015	0.197 ± 0.0027	0.216 ± 0.004	0.137 ± 0.0043	0.168 ± 0.0052	0.242 ± 0.037	0.276 ± 0.095	0.245 ± 0.04	0.259 ± 0.018	0.195 ± 0.037	0.386 ± 0.027	0.104 ± 0.0032
CS(=O)(=O)c1ccc(C2=C(c3ccccc3)C(=O)OC2)cc1 [Rofecoxib]	0.182 ± 0.012	0.2483 ± 0.0006	0.242 ± 0.019	0.184 ± 0.037	0.151 ± 0.008	0.144 ± 0.011	0.336 ± 0.1	0.362 ± 0.097	0.205 ± 0.0062	0.213 ± 0.009	0.455 ± 0.041	0.409 ± 0.015	0.302 ± 0.041
